Laboratory results taken from PubChem BioAssay (NCATS).
Results filed as inconclusive are left out. Calls of active or inactive are those of the source. Calls follow the shape of the dose curve; as a rule, active = well fitted inhibition curve with a large enough effect; inconclusive = small, poorly fitted or top-dose-only effect; inactive = flat fitted curve, though single readings scatter.

Target: Ubiquitin carboxyl-terminal hydrolase 1 (Homo sapiens) (UniProt O94782)
Assay: Inhibitors of USP1/UAF1: Pilot qHTS (AID 504865); also: nearly all actives have a fitted effect of over 35% in size; also: potency is read from the fitted curve at half-maximal effect;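 as to activity change, negative = inhibition: rhodamine fluorescence freed from ubiquitin-rhodamine substrate followed over time; top concentration of the series differs between compounds; % is scaled to controls: 0 for no effect and ±100 for the full control effect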
Conditions: purified USP1/UAF1, Ub-rhodamine cleavage fluorescence; series mostly up to 54.9 µM; activity change, negative = inhibition: at the top concentration
Procedure, shortened: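 Deubiquitinase activity followed as kinetic rhodamine fluorescence release from 150 nM Ub-Rho. 1 nM USP1/UAF1 with compound, after 15 min room-temperature preincubation, in HEPES pH 7.8 buffer containing TCEP, EDTA, BSA and Tween-20.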

Ubiquitin carboxyl-terminal hydrolase 1 (Homo sapiens), sequence (O94782 whole entry, looked up): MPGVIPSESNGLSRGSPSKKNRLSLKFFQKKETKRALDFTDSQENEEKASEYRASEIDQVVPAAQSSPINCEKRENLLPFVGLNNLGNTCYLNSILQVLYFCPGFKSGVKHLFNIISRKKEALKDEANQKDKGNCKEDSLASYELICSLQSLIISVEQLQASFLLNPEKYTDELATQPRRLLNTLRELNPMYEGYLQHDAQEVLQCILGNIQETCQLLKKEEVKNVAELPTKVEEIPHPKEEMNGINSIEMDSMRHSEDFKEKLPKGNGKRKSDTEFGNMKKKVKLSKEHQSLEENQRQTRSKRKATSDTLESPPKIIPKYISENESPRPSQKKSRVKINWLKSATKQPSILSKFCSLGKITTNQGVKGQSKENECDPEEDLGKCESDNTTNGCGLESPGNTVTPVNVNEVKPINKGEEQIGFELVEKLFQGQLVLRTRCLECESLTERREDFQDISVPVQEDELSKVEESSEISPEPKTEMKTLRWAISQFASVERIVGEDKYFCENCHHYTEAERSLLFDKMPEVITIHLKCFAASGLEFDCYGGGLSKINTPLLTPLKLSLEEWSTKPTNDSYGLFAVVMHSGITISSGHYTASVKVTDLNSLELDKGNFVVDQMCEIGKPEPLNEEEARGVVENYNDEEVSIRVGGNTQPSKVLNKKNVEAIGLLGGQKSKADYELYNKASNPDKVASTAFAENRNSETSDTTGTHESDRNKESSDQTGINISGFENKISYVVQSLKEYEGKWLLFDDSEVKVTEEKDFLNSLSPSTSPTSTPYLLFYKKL

SMILES | Potency | activity change, negative = inhibition
N#C/C(=C\c1ccc(O)c(O)c1)C(=O)NCCCCc1ccccc1 | 35.5 µM (active) | 
Cc1ccccc1-c1ccc2ncnc(N(C)Cc3ccco3)c2c1 |  | -18.7% (inactive)
CC1=CC2C(CC1=O)C(C)=CCC2C(C)C (stereo not given) |  | -16.9% [at 114 µM] (inactive)
COc1cc(C/C=C/c2ccccc2)c(OC)cc1O |  | -12.4% [at 114 µM] (inactive)
COC(=O)CCCOc1ccc(Cl)cc1Cl |  | -13.5% [at 114 µM] (inactive)
C#C[C@]1(OC(C)=O)CCC2C3CCC4=CC(=O)CCC4C3CC[C@]21C (stereo not given in full) |  | -14.8% [at 114 µM] (inactive)
COC(=O)c1c(OC)cc2c(c1C)Oc1c(Cl)c(O)c(Cl)c(C)c1C(=O)O2 | 56.2 µM (active) | 
CCOC(=O)c1c(C)cc(OC)cc1O |  | -14.8% [at 114 µM] (inactive)
CC(=O)OC1CC2C(C)(C)CCC(=O)[C@@]2(C)C2CC[C@@]3(C)C(c4ccoc4)OC(=O)C4OC43[C@]12C (stereo not given in full) |  | -2.6% [at 114 µM] (inactive)
O=C(O)c1cc(O)c2c(c1)C(=O)c1cc(O)cc(O)c1C2=O | 56.2 µM (active) | 
O=c1c(-c2ccccc2)coc2cc(O)cc(O)c12 | 56.2 µM (active) | 
COc1cccc(-c2nc(Nc3ccncc3)c3ccccc3n2)c1 | 39.8 µM (active) | 
N[C@H](C(=O)O)C(O)C(O)C(O)CO (stereo not given in full) |  | -3.34% [at 114 µM] (inactive)
NCC1OC(n2cnc3c(=O)[nH]c(N)nc32)C(O)C1O (stereo not given) |  | -8.92% [at 114 µM] (inactive)
O=c1c(O)c(-c2ccc(O)c(O)c2)oc2c(OC3OC(CO)C(O)C(O)C3O)c(O)cc(O)c12 (stereo not given) |  | -8.65% [at 114 µM] (inactive)
CC1(C)C=CC(=O)[C@]2(C)C1CC(=O)[C@]1(C)C2CC[C@@]2(C)C(c3ccoc3)OC(=O)C3OC321 (stereo not given in full) |  | -13.6% [at 114 µM] (inactive)
O=C1CC[C@@]23/C=C/C(=O)NCCCCNCCCNC(=O)/C=C/c4ccc(c2c4)OC3C1 (stereo not given in full) |  | 165% [at 114 µM] (inactive)
COc1ccc2c(c1)OC/C(=C/c1ccc(O)c(O)c1)C2=O |  | -12.2% [at 114 µM] (inactive)
Nc1nc2n[nH]nc2c(=O)[nH]1 |  | 8.12% (inactive)
COc1ccc(C(=O)O)c(O)c1OC |  | -3.04% [at 114 µM] (inactive)

Target: DNA dC->dU-editing enzyme APOBEC-3G (Homo sapiens) (UniProt Q9HC16)
Sequence (Q9HC16 whole entry, looked up): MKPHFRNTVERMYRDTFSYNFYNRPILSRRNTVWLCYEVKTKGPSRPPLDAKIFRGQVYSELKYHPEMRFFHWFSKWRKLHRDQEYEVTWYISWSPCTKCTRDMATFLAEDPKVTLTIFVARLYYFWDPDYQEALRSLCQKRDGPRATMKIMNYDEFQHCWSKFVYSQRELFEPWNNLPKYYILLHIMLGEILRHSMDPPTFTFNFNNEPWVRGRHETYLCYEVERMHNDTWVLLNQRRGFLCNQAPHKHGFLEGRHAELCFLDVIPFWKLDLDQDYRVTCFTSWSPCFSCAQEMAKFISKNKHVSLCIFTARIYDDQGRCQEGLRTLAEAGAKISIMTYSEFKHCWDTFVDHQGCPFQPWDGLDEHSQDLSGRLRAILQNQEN
Assay: qHTS for inhibitors of Vif-A3G interactions: Validation (AID 588379); also: 0% is about no effect
Conditions: Vif-A3G protein interaction assay; series mostly up to 46.1 µM; activity change, negative = inhibition: at the top concentration
Procedure, shortened: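 Yellow fluorescence (Ex 488, Em 500-530) of Vif-coexpressing HeLa A3G-eYFP cells, scanned by Acumen cytometer, reports blocked A3G degradation. Cells plated at 700/well overnight at 37 deg C before compound addition, then a further overnight compound incubation at 37 deg C.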

SMILES | activity change, negative = inhibition
N#C/C(=C\c1ccc(O)c(O)c1)C(=O)NCCCCc1ccccc1 | -19.6% (inactive)
O=c1cc(-c2ccc(O)c(O)c2)oc2cc(OC3OC(CO)C(O)C(O)C3O)cc(O)c12 (stereo not given) | -3.43% (inactive)
CC1(C)[C@@H](O)CC[C@]2(C)C3C(=O)C=C4C5C[C@@](C)(C(=O)O)CC[C@]5(C)CC[C@@]4(C)[C@]3(C)CC[C@@H]12 (stereo not given in full) | -2.72% (inactive)
COc1ccc2c(c1)[C@@]1(C)CCC[C@](C)(CO)C1CC2 (stereo not given in full) | -0.602% (inactive)
COc1c(-c2ccc(O)c(O)c2)oc2cc(O)cc(O)c2c1=O | 0.0615% (inactive)
